Data from paper PMC7862700, “An all-to-all approach to the identification of sequence-specific readers for epigenetic DNA modifications on cytosine”.

Legend:
Experiment in all cases: DAPPL (digital affinity profiling via proximity ligation, sequencing); 10 mM Tris-HCl pH 7.5, 50 mM NaCl, 1 mM DTT, 4% glycerol, room temperature, 30 min; GST-TFs on glutathione beads, 16-mer random dsDNA library, 0.1% formaldehyde crosslink after washing; high values mean tight binding
[1] = target: T1, FEV (Homo sapiens, UniProt Q99581 1-238); conditions: protein: recombinant; tags: N-terminal GST; dsDNA, one strand shown
T1 sequence: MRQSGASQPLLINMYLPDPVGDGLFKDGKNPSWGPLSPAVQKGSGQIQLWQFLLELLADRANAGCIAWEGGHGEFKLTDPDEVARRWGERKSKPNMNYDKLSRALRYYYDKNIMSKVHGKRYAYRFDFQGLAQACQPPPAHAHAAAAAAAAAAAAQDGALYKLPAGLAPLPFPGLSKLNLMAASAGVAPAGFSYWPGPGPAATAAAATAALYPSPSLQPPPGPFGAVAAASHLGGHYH
Outline: (§1)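 Each value of binding signal is a hexamer's read frequency for a factor divided by the same hexamer's frequency in the tag-only sample. Barcoded, bead-captured GST fusions of human transcription factors made in yeast were pooled with that sample and incubated with 200 nmole of a random double-stranded 16-mer DNA library in Tris/NaCl/DTT/glycerol buffer at room temperature for 30 min. Washing, 0.1% formaldehyde crosslinking, proximity ligation, PCR and Illumina NextSeq500 sequencing followed.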

[2] = target: ETV5 (Homo sapiens, UniProt P41161 1-510); conditions: protein: recombinant; tags: N-terminal GST; dsDNA, one strand shown
Sequence of ETV5 (P41161 whole entry): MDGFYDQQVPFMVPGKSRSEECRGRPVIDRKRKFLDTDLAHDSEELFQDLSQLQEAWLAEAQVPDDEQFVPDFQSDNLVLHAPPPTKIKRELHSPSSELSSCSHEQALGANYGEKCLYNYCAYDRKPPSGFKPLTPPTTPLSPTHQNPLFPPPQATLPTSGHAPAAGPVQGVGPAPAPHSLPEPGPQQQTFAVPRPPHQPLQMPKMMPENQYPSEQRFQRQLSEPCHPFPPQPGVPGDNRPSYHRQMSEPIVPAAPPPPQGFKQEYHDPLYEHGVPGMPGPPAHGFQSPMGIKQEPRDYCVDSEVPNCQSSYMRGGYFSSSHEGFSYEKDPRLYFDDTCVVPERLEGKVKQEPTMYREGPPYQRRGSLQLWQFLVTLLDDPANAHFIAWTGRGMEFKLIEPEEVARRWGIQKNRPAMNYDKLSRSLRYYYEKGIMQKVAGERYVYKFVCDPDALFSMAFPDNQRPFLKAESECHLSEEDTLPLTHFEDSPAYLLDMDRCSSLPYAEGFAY
Outline: as §1

[3] = target: HSF1 (Homo sapiens, UniProt Q00613 1-529); conditions: protein: recombinant; tags: N-terminal GST; chain copies: 3; dsDNA, one strand shown
Sequence of HSF1 (Q00613 whole entry): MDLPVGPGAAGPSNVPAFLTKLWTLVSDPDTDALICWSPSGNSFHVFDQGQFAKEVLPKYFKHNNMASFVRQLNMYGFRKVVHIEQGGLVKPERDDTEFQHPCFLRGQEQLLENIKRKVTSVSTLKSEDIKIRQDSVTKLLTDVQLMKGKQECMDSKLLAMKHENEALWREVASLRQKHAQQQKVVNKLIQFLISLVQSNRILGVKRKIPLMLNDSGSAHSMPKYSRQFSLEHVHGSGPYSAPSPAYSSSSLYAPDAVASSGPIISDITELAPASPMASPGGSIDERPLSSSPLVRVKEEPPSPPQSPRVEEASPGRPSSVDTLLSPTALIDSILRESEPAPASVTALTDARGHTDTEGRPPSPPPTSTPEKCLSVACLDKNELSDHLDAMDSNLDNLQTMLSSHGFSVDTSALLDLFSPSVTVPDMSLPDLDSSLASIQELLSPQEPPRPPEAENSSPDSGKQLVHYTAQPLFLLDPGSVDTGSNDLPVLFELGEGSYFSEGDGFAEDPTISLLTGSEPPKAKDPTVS
Outline: as §1

[4] = target: T2, SPIC (Homo sapiens, UniProt Q8N5J4 1-248); conditions: protein: recombinant; tags: N-terminal GST; dsDNA, one strand shown
T2 sequence: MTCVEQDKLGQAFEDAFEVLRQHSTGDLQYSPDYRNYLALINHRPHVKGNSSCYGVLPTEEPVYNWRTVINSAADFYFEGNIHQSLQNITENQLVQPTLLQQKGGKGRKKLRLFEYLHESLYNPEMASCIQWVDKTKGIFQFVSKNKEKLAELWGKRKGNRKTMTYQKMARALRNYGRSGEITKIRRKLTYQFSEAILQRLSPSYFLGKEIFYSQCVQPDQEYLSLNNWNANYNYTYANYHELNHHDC
Outline: as §1

[5] = target: ELF4 (Homo sapiens, UniProt Q99607 1-663); conditions: protein: recombinant; tags: N-terminal GST; dsDNA, one strand shown
Sequence of ELF4 (Q99607 whole entry): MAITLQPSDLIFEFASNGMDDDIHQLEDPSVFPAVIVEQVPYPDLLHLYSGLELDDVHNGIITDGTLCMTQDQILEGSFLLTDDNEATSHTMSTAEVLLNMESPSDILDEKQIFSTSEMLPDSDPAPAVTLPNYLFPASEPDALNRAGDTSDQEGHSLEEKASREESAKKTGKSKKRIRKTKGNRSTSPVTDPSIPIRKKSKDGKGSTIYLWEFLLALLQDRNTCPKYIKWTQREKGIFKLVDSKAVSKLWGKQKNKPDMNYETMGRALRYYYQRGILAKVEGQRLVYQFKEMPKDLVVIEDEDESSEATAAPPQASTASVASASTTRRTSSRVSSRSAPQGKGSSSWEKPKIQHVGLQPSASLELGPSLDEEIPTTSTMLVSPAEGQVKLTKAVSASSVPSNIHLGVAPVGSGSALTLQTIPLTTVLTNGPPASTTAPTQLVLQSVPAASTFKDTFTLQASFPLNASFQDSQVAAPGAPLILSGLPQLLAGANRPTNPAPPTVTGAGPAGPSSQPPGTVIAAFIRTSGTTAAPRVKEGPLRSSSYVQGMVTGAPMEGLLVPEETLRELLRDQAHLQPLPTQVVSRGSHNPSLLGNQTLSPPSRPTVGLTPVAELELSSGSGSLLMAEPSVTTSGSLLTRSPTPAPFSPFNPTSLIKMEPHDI
Outline: as §1

[6] = target: T3, ELK4 (Homo sapiens, UniProt P28324-2 1-405); conditions: protein: recombinant; tags: N-terminal GST; dsDNA, one strand shown
T3 sequence: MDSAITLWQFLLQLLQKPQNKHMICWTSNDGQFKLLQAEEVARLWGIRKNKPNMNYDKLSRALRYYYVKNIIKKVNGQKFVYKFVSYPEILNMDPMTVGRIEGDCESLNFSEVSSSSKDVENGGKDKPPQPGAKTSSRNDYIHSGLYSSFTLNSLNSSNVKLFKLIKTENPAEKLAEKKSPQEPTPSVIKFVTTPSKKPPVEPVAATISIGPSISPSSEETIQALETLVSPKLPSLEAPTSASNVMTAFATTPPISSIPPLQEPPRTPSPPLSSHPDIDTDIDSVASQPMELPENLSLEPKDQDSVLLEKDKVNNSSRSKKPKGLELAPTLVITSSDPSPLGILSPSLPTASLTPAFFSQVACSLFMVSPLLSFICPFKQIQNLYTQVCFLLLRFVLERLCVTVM
Outline: as §1

[7] = target: T4, ETV2 (Homo sapiens, UniProt O00321 1-342); conditions: protein: recombinant; tags: N-terminal GST; dsDNA, one strand shown
T4 sequence: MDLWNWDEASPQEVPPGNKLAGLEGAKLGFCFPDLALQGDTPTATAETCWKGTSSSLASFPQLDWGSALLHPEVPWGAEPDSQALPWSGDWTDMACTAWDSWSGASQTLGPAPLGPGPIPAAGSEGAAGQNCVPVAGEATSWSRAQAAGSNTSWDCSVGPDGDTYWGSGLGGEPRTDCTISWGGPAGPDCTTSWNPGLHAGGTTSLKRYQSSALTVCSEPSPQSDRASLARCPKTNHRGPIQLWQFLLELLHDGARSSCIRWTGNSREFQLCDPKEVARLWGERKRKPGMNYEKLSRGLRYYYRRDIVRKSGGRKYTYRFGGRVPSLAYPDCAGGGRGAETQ
Outline: as §1

[8] = target: T5, ELF3 (Homo sapiens, UniProt P78545 1-371); conditions: protein: recombinant; tags: N-terminal GST; dsDNA, one strand shown
T5 sequence: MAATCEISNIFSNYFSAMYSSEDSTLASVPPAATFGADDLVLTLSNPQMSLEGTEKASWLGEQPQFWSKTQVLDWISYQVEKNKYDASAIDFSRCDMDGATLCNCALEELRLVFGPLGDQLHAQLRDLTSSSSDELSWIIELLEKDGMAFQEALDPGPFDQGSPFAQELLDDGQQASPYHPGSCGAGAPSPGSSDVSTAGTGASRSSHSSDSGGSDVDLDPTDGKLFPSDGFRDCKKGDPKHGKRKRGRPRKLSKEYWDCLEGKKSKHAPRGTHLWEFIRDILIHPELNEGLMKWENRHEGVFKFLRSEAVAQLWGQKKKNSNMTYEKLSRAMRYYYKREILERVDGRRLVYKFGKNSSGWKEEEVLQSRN
Outline: as §1

[9] = target: CRX (Homo sapiens, UniProt O43186 1-299); conditions: protein: recombinant; tags: N-terminal GST; dsDNA, one strand shown
Sequence of CRX (O43186 whole entry): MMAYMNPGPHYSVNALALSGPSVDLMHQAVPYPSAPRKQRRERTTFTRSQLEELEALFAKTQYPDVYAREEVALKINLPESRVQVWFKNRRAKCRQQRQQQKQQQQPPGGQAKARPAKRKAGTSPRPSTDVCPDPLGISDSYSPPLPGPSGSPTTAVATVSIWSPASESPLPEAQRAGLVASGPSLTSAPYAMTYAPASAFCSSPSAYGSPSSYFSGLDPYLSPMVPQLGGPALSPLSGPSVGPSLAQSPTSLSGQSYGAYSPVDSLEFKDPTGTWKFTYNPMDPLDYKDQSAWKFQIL
Outline: as §1

[10] = target: ETV1 (Homo sapiens, UniProt P50549 1-477); conditions: protein: recombinant; tags: N-terminal GST; dsDNA, one strand shown
Sequence of ETV1 (P50549 whole entry): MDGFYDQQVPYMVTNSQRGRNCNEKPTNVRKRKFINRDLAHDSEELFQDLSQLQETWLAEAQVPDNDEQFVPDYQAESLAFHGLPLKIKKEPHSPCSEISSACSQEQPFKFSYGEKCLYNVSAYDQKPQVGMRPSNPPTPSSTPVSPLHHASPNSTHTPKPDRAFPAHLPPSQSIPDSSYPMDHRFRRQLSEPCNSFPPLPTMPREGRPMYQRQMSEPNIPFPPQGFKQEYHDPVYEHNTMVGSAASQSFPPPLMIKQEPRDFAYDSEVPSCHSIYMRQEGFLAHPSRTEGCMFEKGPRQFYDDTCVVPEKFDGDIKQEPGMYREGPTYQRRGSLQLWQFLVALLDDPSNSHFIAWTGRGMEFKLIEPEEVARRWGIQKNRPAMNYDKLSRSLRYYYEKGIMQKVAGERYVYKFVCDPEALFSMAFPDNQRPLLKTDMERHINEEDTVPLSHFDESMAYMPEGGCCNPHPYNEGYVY
Outline: as §1

TGGCAA
binding signal [1]: 1.17 fold enrichment (6-mer frequency, TF over GST control)
binding signal [2]: 1.18 fold enrichment (6-mer frequency, TF over GST control)
binding signal [3]: 1.18 fold enrichment (6-mer frequency, TF over GST control)
binding signal [4]: 1.13 fold enrichment (6-mer frequency, TF over GST control)
binding signal [5]: 1.21 fold enrichment (6-mer frequency, TF over GST control)
binding signal [6]: 1.19 fold enrichment (6-mer frequency, TF over GST control)
binding signal [7]: 1.11 fold enrichment (6-mer frequency, TF over GST control)
binding signal [8]: 1.03 fold enrichment (6-mer frequency, TF over GST control)
binding signal [9]: 1.07 fold enrichment (6-mer frequency, TF over GST control)
binding signal [10]: 1.16 fold enrichment (6-mer frequency, TF over GST control)
